# Compound activity: PubChem, National Center for Advancing Translational Sciences (NCATS)
# A selection: hits, their analogues and other compounds. The true share with any hit is near 19%.
# TDP1 cell CPT = DT40-hTDP1 cell growth loss with CPT; 420,000 tested, 12% active; Potency, µM (doses to about 46.2 µM), for inactives: at the highest dose activity change, negative = growth inhibition, usual class: inhibitors; chicken DT40 Tdp1-/-;hTDP1 cells + 20 nM CPT, ATP luminescence, 48 h; also: potency is read from the fitted curve at half-maximal effect; % is scaled to controls: 0 for no effect and ±100 for the full control effect; nearly all actives have a fitted effect of over 55% in size
#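 Chicken DT40 Tdp1-/- cells complemented with human TDP1, 400 cells/well, exposed to compounds plus 20 nM camptothecin for at least 48 h at 37 C; viability read as ATP content by CellTiter-Glo luminescence.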
# TGFb SMAD3 inh = blocks TGF-b signaling; Potency, µM (top dose mostly 46.1 µM), inactives show at the top dose activity, negative = inhibition, actives largely listed as inhibitors; HepG2 CAGA-GFP TGF-b/SMAD3 reporter, GFP fluorescence, 18 h; TGF-beta stimulated, 500 pg/mL final; 410,000 tested, 1.2% active; also: potency is read from the fitted curve at half-maximal effect; % is scaled to controls: 0 for no effect and ±100 for the full control effect; nearly all actives have a fitted effect of over 65% in size
#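 GFP signal (ex488/em500-530) from TGF-beta-stimulated HEPG2 CAGA-GFP cells, 500 pg/mL final, 18 h at 37 degrees C in DMEM plus 1% FBS, normalized to unstimulated and DMSO-stimulated controls.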
# IL-1B inflam inh = blocks inflammasome-driven IL-1 beta release; THP-1 LPS/ATP IL-1B secretion, AlphaLISA, 16 h; stronger effect = lower value; activity change, % at 57.5 µM; 360,000 tested, 4.7% active; in the data active = activity change below about -50%; inconclusive = mostly about -30% to -49%; also: % is scaled to controls: 0 for no effect and ±100 for the full control effect
#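 Secreted IL-1B measured by AlphaLISA bead assay after 16 h compound exposure of THP-1 cells; compounds (final up to 57.5 uM) added 1 h before LPS (250 ng/mL) and ATP (1.25 mM) stimulation; lower signal means less secretion.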
# TDP1 inh = blocks human tyrosyl-DNA phosphodiesterase 1 | Q9NUW8 | 350,000 tested, 0.28% active | Potency, µM (highest dose often 130 µM), inactives show at the top dose activity change, negative = inhibition, usual class: inhibitors | recombinant TDP1, AlphaScreen DNA substrate cleavage; also: potency is read from the fitted curve at half-maximal effect; % is scaled to controls: 0 for no effect and ±100 for the full control effect; nearly all actives have a fitted effect of over 40% in size
# Target sequence (Q9NUW8 whole entry, looked up): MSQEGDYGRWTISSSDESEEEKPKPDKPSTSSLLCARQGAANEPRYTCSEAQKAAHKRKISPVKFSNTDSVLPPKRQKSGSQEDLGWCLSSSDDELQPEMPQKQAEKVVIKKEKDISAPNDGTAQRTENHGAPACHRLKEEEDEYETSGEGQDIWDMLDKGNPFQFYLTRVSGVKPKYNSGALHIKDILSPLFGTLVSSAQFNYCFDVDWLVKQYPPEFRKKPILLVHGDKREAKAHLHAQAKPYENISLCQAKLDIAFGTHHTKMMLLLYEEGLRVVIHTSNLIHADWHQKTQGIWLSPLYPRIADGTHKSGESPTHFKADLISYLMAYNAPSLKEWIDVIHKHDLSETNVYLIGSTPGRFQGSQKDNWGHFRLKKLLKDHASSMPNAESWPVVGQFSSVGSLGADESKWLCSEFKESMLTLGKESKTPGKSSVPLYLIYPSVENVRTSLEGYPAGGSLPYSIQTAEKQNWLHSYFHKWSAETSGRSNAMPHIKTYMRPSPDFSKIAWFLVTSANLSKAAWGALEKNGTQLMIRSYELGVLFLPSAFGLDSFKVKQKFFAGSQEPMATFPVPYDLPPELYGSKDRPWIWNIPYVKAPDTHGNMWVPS
#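 Recombinant human Tdp1 (E. coli-expressed, 1 nM final) preincubated with compounds 15 min at room temperature, then 5'-biotin/3'-phosphotyrosine-FITC DNA substrate (15 nM final) added for 5 min. AlphaScreen beads (10 ug/ml final) added 10 min; cleavage lowers signal.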
# HepG2 viability = counter-screen for TGF-b inhibitors: cytotoxicity in HepG2 cells; 410,000 tested, 0.76% active; AID 588856; Potency, µM (series often up to 46.1 µM), inactives show top-dose activity change, negative = cytotoxicity, actives largely listed as cytotoxic; HepG2 CAGA-GFP viability, ATP luminescence, 18 h; also: potency is read from the fitted curve at half-maximal effect
#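 HepG2 CAGA-GFP cells (1000/well, DMEM with 1% FBS) received compound, then TGF-beta at 500 pg/mL final, and were incubated 18 hours at 37 degrees C. Viability was read by CellTiter-Glo luminescence. Media-only wells were set as complete cell-killing and DMSO as no toxicity.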
# TDP1 cell noCPT = qHTS for Inhibitors of human tyrosyl-DNA phosphodiesterase 1 (TDP1): qHTS in cells in absence of CPT. DT40 Tdp1-/- hTDP1 cells, no CPT, ATP luminescence, 48 h. Potency, µM (doses to about 46.2 µM), for inactives: at the highest dose activity change, negative = growth inhibition, hits mostly inhibitors. 420,000 tested, 15% active. AID 686978, 2013; also: potency is read from the fitted curve at half-maximal effect; % is scaled to controls: 0 for no effect and ±100 for the full control effect; nearly all actives have a fitted effect of over 55% in size
#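 Stably hTDP1-transfected Tdp1-null chicken DT40 cells were treated with library compounds minus camptothecin and grown for at least 48 hr at 37 °C, after which cellular ATP was quantified by luminescence.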
# * hit, by the source's call; i = inactive; ? = inconclusive; · = not tested or not shown; ! = not active in a repeat; [ ] = another dose, or the depositor's remark. Unless noted, calls follow the shape of the dose curve; as a rule, active = well fitted curve in the direction sought with a large enough effect; inconclusive = small, poorly fitted or top-dose-only effect, or another doubt; inactive = no such curve, though single readings can be large; an effect the other way counts as inactive or inconclusive.
SMILES,TDP1 cell CPT,TGFb SMAD3 inh,IL-1B inflam inh,TDP1 inh,HepG2 viability,TDP1 cell noCPT
Cc1ccc(C(=O)Nc2cccc([N+](=O)[O-])c2)cc1S(=O)(=O)Nc1cccc(C(=O)O)c1,?,0%,13,-6%,0%,?
O=C(Nc1ccn(CCCNCc2cccc3ccccc23)c(=O)n1)OCc1ccccc1,?,?,-62*,·,-55%,?
CCC(=O)N1c2ccccc2CC1C(=O)NCCN1CCN(c2cccc(Cl)c2)CC1 (stereo unspecified),23µM*,-7%,·,6%,-11%,?
O=C(O)c1ccccc1Nc1ccccc1,21µM*!,-1%,9,5%,-4%,?
Cc1cc(-c2n[nH]c(=S)n2/N=C/c2cc([N+](=O)[O-])ccc2Cl)n[nH]1,5.2µM*,12%,42,6%,2%,18µM*
Cc1c(C(=O)NCc2ccccc2C(F)(F)F)sc(=O)n1Cc1cccc(C(F)(F)F)c1,?,-28%,-11,·,-23%,?
CCOc1cccc2sc(N(CCCN(C)C)C(=O)c3ccc(S(=O)(=O)N(CC)Cc4ccccc4)cc3)nc12,?,?,-90*,13%,-105%,?
O=c1c2cnn(-c3ccc(F)cc3)c2ncn1Cc1cccc(Cl)c1,-18%,-2%,·,0%,6%,-27%
Nc1n[nH]c(N)c1N=Nc1cccc(F)c1,?,-18%,-78*,4%,0%,-12%
OC[C@H]1O[C@@H](n2cnc3c(Nc4ccccc4)ncnc32)[C@H](O)[C@H]1O,·,·,·,-3%[56.1 µM],·,·
Cc1cc(C(=O)Nc2ccc(N3CCCC3)c(Cl)c2)ccc1[N+](=O)[O-],?,1%,·,11%,-22%,18µM*
CCOC(=O)c1ccccc1NS(=O)(=O)c1ccc(C)cc1,?,7%,-8,-5%,-10%,?
CC(=O)OC1CCC2(C)C3CC(=O)C4(C)C(CC5OC6(CCC(C)CO6)C(C)C54)C3CC[C@H]2C1 (stereo partly specified),3%,·,·,·,·,0%
COCC(C)N=C1NN=C(c2cc(C)n(Cc3ccccc3Cl)c2C)CS1 (stereo unspecified),13µM*,?,?,9%,-25%,12µM*
CCOc1ccc(NC(=O)CCC(=O)N2CCSc3ccccc32)cc1,16µM*,-4%,0,-3%,-3%,16µM*
N#Cc1nc(COc2cccc(Cl)c2)oc1NCc1ccco1,21µM*,4%,-16,7%,-46%,18µM*
CCN(Cc1ccccc1)S(=O)(=O)c1ccc(F)c(C(=O)Nc2ccc(C(C)C)cc2)c1,15µM*,3%,·,-5%,-1%,18µM*
COc1cc(OC)c(/C=N/NC(N)=S)cc1Br,?,5%,i,1%,2%,?
COc1ccc(CN(CCNC(=O)CCCCC(=O)NCCN(Cc2ccc(OC)cc2)C(C)C)C(C)C)cc1,?,-16%,?,·,-30%,?
COCCn1c(SCC(=O)c2c(N)n(C3CC3)c(=O)[nH]c2=O)nnc1-c1cccc(C)c1,1%,13%,15,1%[56.1 µM],-3%,1%
COC(=O)c1ccc(Cc2ccc(C(=O)OC)o2)o1,-14%,12%,-4,0%,-1%,-5%
CC1CC(=O)c2c(cc3c(-c4c(O)cc(O)c5c(O)c6c(cc45)OC(C)CC6=O)c(O)cc(O)c3c2O)O1 (stereo unspecified),1µM*,?,3,4%,-103%,1.3µM*
COc1ccc2nc(-c3ccccc3)cc(C(=O)OCC(=O)N3CCCCC3)c2c1,?,-5%,0,45µM*,-19%,?
O=S(=O)(Cc1ccc(Cl)cc1)Nc1ccc2c(c1)OCO2,?,?,-53*,7%,-7%,?
Cc1oc(-c2cc(F)ccc2F)nc1CN1CCC(C(=O)N2CCOCC2)CC1,13%,-13%,19,3%,-2%,16%
SMILES,TDP1 cell CPT,TGFb SMAD3 inh,IL-1B inflam inh,TDP1 inh,HepG2 viability,TDP1 cell noCPT
N#Cc1ccc(-c2nc3ccc(Cl)cn3c2Cc2cccc(F)c2)cc1,?,-3%,0,·,-25%,?
CC(=O)NC1=C(C#N)CCC1,8%,-10%,·,·,-16%,-16%
CCCCCCCCCCCCCCCCCCO,-15%,·,·,3%,·,-3%
CCOC(=O)c1oc2ccc(OC)cc2c1NC(=O)CN1CCN(C)CC1,1%,0%,-19,2%,-19%,-19%
CC(=O)n1cc(Nc2ccc([N+](=O)[O-])cc2)c2ccccc21,?,-1%,17,8%,-22%,?
COc1ccc(Br)cc1CNC(C)c1ccccc1 (stereo unspecified),?,-11%,?,3%,-51%,29µM*
COc1ccccc1N1CCN(c2nc(CNC(=O)c3ccc4c(c3)OCO4)nc3ccccc23)CC1,18µM*,·,·,·,·,13µM*
C(=N\Nc1nc2ccccc2[nH]1)/c1ccccn1,?,?,110,9%,-83%,21µM*
CCOC(=O)N1CCN(Cc2nc3c(c(=O)n(C)c(=O)n3C)n2CCC(C)C)CC1,-29%,-12%,7,7%,-21%,?
COc1ccc(S(=O)(=O)N2CCCOC2CNC(=O)C(=O)NCCO)cc1 (stereo unspecified),5%,-3%,8,·,5%,2%
CCSC(=O)N1CCN(/[N+]([O-])=N/Oc2ccc([N+](=O)[O-])cc2[N+](=O)[O-])CC1,·,?,·,·,-108%,·
COc1sc(SC)cc1/C=N/NC(=O)c1ccncc1,-25%,-19%,-15,8%,-20%,-26%
Cc1cc(C)cc(-n2ccnc2SCC(=O)Nc2nnc(C)s2)c1,4.1µM*,-3%,·,2%,-8%,3.3µM*
COc1ccccc1NC(=O)CC(C)n1nc(C)cc1C (stereo unspecified),2%,14%,·,3%,5%,-21%
COc1ccc(/C=N/Nc2nc3ccccc3[nH]2)cc1OC,?,-28%,-75*,11%,-24%,?
